Molecules are shown by their SMILES. Several values for one entry are separate records, joined by “and”; a condition that tells them apart may be missing. Identical values can stand only once. Records with an inconclusive call do not appear. Where a call stands in place of a potency, no number is given. Values without a mark were called inactive. Activity calls are given as the source filed them. Calls come from the whole dose curve; as a rule, active = well fitted cell-killing curve with a large enough effect in the repeat runs; inconclusive = weak or mixed curves; inactive = flat fitted curve, though single readings scatter.
Potency is the fitted concentration of half-maximal effect.

This assay is described as follows: qHTS assay to identify small molecule antagonists of the TGF-beta/Smad signaling pathway - cell viability counter screen (AID 1346824). Note: nearly all actives have a fitted effect of over 50% in size. Particulars: SBE-bla HEK293T viability, CellTiter-Glo luminescence; series mostly up to 76.8 µM. The source says:
U.S. Tox21 Program National Center for Advancing Translational Sciences [NCATS] NIH Chemical Genomics Center [NCGC] U.S. Environmental Protection Agency [EPA] National Institutes of Environmental Health Sciences [NIEHS] National Toxicology Program [NTP] U.S. Food and Drug Administration [FDA] Tox21 Assay Overview: Transforming growth factor beta (TGF-beta) superfamily consists of a large number of structurally related dimeric proteins that act as hormones or local mediators in regulating a wide range of biological functions. This superfamily includes TGF-betas themselves, the bone morphogenetic proteins (BMPs) and the activins. These ligands induce oligomerization of serine/threonine receptor kinases and phosphorylate the cytoplasmic signaling molecules of Smad protein family. CellSensor SBE-bla HEK 293T cell line (Life Technologies, Carlsbad, CA), responsive to TGF-beta was used to screen Tox21 10K compound library for identification of agonists/antagonists of the Smad signaling pathway. This cell line contains a beta-lactamase reporter gene under control of the Smad binding element (SBE) stably integrated into HEK 293T cells. Also cytotoxicity of the compounds was tested in parallel by measuring the cell viability using CellTiter-Glo assay system in the same wells.
Tox21 Assay Protocol Summary: SBE-bla HEK 293T cells were dispensed at 4,000/well in 5 uL of assay medium into black wall/clear-bottom 1536-well plates using a Multidrop Combi (ThermoFisher Scientific, Waltham, MA) dispenser. After the assay plates were incubated at 37 C and 5% CO2 for an overnight, 23 nL of compounds dissolved in DMSO, positive controls or DMSO only was transferred to the assay plate by a Pintool station (Kalypsys, San Diego, CA). Compound transfer was followed by the addition of 1 uL of 0.25 ng/mL TGF-beta1 or assay buffer using two separate tips of Flying Reagent Dispenser (FRD, Aurora Discovery, San Diego, CA). The assay plates were incubated at 37 C and 5% CO2 for 5 hr. One uL of LiveBLAzer B/G FRET substrate (Life Technologies) was added using a Flying Reagent Dispenser (FRD, Aurora Discovery, San Diego, CA) and the plates were incubated at room temperature for 2 hr. Fluorescence intensity (405 nm excitation, 460 nm and 530 nm emissions) was measured using an Envision plate reader (PerkinElmer, Shelton, CT). For cytotoxicity read, 4 uL of CellTiter-Glo reagent (Promega Corporation, Madison, WI) was added to each well of the assay plates using FRD. After 30 min incubation at room temperature, the luminescence intensity was measured using ViewLux plate reader (PerkinElmer).
In general terms: In qHTS, concentration-response curves come from the screen itself.
With `Cc1cccc(O)c1C`, the Potency result is “inactive”.

In the case of `C[N+]1([O-])CCOCC1`, the Potency result was “inactive”.

Consider `c1ccc2cc3c(ccc4ccccc43)cc2c1`, for which the Potency entry is “inactive”.

For `CNCCC(Oc1ccc(C(F)(F)F)cc1)c1ccccc1` (stereo not given), the Potency entry is “inactive”.

`Cc1occc(=O)c1OC(=O)C(C)C`: the Potency result is “inactive”.

Regarding `Cc1cccc([N+](=O)[O-])c1C(=O)O`, the Potency entry was “inactive”.

For the compound `CC(C)(C)c1ccccc1`, the Potency entry was “inactive”.

For the compound `Cc1ccnc2c1NC(=O)c1cccnc1N2C1CC1`, the Potency result was “inactive”.

Consider `O=C(O)c1cn(-c2ccc(F)cc2)c2cc(N3CCNCC3)c(F)cc2c1=O`, for which the Potency entry was “inactive”.

Regarding `NC(N)=NC(=O)Cc1c(Cl)cccc1Cl`, the Potency entry is “inactive”.

With `CC(COc1ccccc1)N(CCCl)Cc1ccccc1` (stereo not given), the Potency entry is “inactive”.

Take `O=Nc1ccc(Nc2ccccc2)cc1`: the Potency entry was “inactive”.

Consider `NC(Cc1ccc(Cl)cc1)C(=O)O` (stereo not given), for which the viability change, negative = cytotoxic was 4.44% [at 0.29 µM].

For `CCCC(=O)c1ccccc1`, the Potency result was “inactive”.

In the case of `OCC(CO)N[C@H]1C[C@](O)(CO)[C@@H](O)[C@H](O)[C@H]1O`, the Potency entry was “inactive”.

Turning to `CC(=O)CC(C)=O`, the Potency result was “inactive”.

On to `COc1nc(C)nc(Cl)c1NC1=NCCN1`, for which the Potency result was “inactive”.

Consider `O=C(O)c1cccc(C(=O)O)c1`, for which the Potency result was “inactive”.

`c1ccc2n[nH]nc2c1`: the Potency entry is “inactive”.

For `c1cc(C(c2ccc(OCC3CO3)cc2)C(c2ccc(OCC3CO3)cc2)c2ccc(OCC3CO3)cc2)ccc1OCC1CO1` (stereo not given), the Potency entry is “inactive”.

Take `O=Cc1ccc(Cl)cc1`: the Potency result is “inactive”.

As for `CC[C@@H](N)CO`, the Potency result was “inactive”.

In the case of `O=C(Oc1ccccc1)c1ccccc1O`, the Potency entry is “inactive”.

On to `CC1COC(=O)O1` (stereo not given), for which the Potency result was “inactive”.

For the compound `Cc1ccc(S(=O)(=O)Oc2ccc(N=Nc3ccc(-c4ccc(N=Nc5c(O)ccc6cc(S(=O)(=O)O)cc(S(=O)(=O)O)c56)c(C)c4)cc3C)cc2)cc1`, the Potency result is “inactive”.

Regarding `c1ccc2c(c1)CCCC2C1=NCCN1` (stereo not given), the Potency result is “inactive”.

As to `NCCO`, the Potency result is “inactive”.

On to `CCn1c2ccccc2c2cc(N)ccc21`, for which the Potency result is “inactive”.

As for `COC(=O)c1cccc(C(=O)OC)c1`, the Potency result is “inactive”.

On to `c1ccc2c(c1)-c1cccc3c1c-2cc1ccccc13`, for which the Potency result was “inactive”.

In the case of `[Cl][In]([Cl])[Cl]`, the Potency entry was “inactive”.

As to `COc1cc(C(=S)N2CCOCC2)ccc1O`, the Potency result is “inactive”.

`O=C(O)CCc1ccccc1`: the Potency entry is “inactive”.

Take `CC1=CC(=O)c2ccccc2C1=O`: the Potency was 49 µM (active).

Consider `C=CC(=O)OCCCCCCOC(=O)C=C`, for which the Potency entry is “inactive”.

On to `CCN1CCCC1CNC(=O)c1cc(S(=O)(=O)CC)c(N)cc1OC` (stereo not given), for which the Potency result is “inactive”.

With `CC(C)CCOC(=O)c1ccc(N(C)C)cc1`, the Potency result is “inactive”.

Take `CC(=O)CC(=O)Nc1ccc2[nH]c(=O)[nH]c2c1`: the Potency result was “inactive”.

Regarding `CN(C)c1ccc2nc3ccc(=[N+](C)C)cc-3sc2c1`, the Potency result is “inactive”.

As for `Cc1cc(Cc2cc(C)cc(C(C)(C)C)c2O)c(O)c(C(C)(C)C)c1`, the Potency is 49.2 µM (active) and 54.9 µM (active).

These data come from PubChem BioAssay (Tox21).
